# Results filed as inconclusive are left out. A call without a number means that no potency is given here. A number with no mark means an inactive call. Active and inactive are the calls of the source. Unless noted, calls come from the whole dose curve; as a rule, active = well fitted cell-killing curve with a large enough effect in the repeat runs; inconclusive = weak or mixed curves; inactive = no such curve, though single readings can be large or run the other way.
# Test system: not listed separately
# Experiment: qHTS assay to identify small molecule agonists of the peroxisome proliferator-activated receptor delta (PPARd) signaling pathway - cell viability counter screen (AID 743211); note: nearly all actives have a fitted effect of over 55% in size
# Settings: PPARd-bla HEK293H viability, CellTiter-Glo luminescence, 17 h; series mostly up to 62.6 µM; activity change, negative = cytotoxicity: at the top concentration
# Procedure, shortened: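 Multiplexed format: after the 2 h room-temperature LiveBLAzer B/G FRET step, CellTiter-Glo was added to the same wells. Luminescence after 30 min gave cell viability; compound exposure was 17 h at 37C.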
Structure (SMILES),outcome,"activity change, negative = cytotoxicity"
CC(C)CC(=O)CC(C)CC(C)C (stereo unspecified),inactive,–
O=C(O)CCCCCCCCC(=O)O,inactive,–
CN(C)c1ccc(O)c2c1C[C@H]1C[C@H]3[C@H](N(C)C)C(=O)C(C(N)=O)=C(O)[C@@]3(O)C(=O)C1=C2O,–,0.154%
NC(=S)NNC(N)=S,inactive,–
c1ccc(Oc2ccccc2)cc1,inactive,–
CCCCCCCCCCN,inactive,–
O=[N+]([O-])c1ccc2nc[nH]c2c1,inactive,–
C[Si]1(C)O[Si](C)(C)O[Si](C)(C)O[Si](C)(C)O1,inactive,–
CC(C)c1cccc(C(C)C)c1,inactive,–
O=C1c2ccccc2CCc2ccccc21,inactive,–
CC(C)=CCl,inactive,–
C=CC[N+](C)(C)CC=C,inactive,–
COc1ccc([N+](=O)[O-])cc1N,inactive,–
O=C(O)c1ccc(C(=O)O)c(C(=O)O)c1,inactive,–
NCCCCCCN,inactive,–
NCCNCCN,inactive,–
CCCCCC(=O)O,inactive,–
CC(C)(C)c1cc(Cc2cc(C(C)(C)C)c(O)c(C(C)(C)C)c2)cc(C(C)(C)C)c1O,–,16.5%
COC(=O)CCCC(=O)OC,inactive,–

Structure (SMILES),outcome,"activity change, negative = cytotoxicity"
CN(C)c1ccc(Cc2ccc(N(C)C)cc2)cc1,inactive,–
CC(C)OP(=O)(CP(=O)(OC(C)C)OC(C)C)OC(C)C,inactive,–
COC(=O)c1cccnc1,inactive,–
CCOC(=O)n1ccn(C)c1=S,inactive,–
Cc1ccc(S(=O)(=O)N=C=O)cc1,inactive,–
CC(CCl)OP(=O)(OC(C)CCl)OC(C)CCl (stereo unspecified),inactive,–
CC(C)CCCCCCCOC(=O)CCCCC(=O)OCCCCCCCC(C)C,inactive,–
CC(=O)c1ccc(O)cc1,inactive,–
C=C(C)CNCC,–,4.51%
CCCCC(C=O)CC (stereo unspecified),inactive,–
C=C(C)C(=O)OCC(C)C,inactive,–
CCNc1ccccc1,–,0.93% [at 81.1 µM]
O=C(O)/C=C/C(=O)O,inactive,–
CC(=O)OCc1ccco1,inactive,–
O=C(O)c1cc2ccccc2cc1O,inactive,–
CCNc1cccc(C)c1,–,0.413%
COc1ccc(OC)cc1,inactive,–
N#Cc1ccccc1,inactive,–

# Target: Peroxisome proliferator-activated receptor delta (Homo sapiens) (UniProt Q03181)
# Sequence (Q03181 whole entry, looked up): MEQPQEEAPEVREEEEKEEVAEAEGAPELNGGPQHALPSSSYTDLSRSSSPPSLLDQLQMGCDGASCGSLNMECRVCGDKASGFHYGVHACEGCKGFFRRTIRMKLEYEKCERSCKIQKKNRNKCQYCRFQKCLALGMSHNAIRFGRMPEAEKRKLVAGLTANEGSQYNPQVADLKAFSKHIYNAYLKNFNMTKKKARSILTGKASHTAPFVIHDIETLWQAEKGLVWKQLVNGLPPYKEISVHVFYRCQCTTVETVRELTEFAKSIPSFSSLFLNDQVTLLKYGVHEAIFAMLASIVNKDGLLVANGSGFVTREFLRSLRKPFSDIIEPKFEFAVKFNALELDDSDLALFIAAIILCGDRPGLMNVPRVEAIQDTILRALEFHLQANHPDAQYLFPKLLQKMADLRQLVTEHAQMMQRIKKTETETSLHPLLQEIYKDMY
# Experiment: qHTS assay to identify small molecule agonists of the peroxisome proliferator-activated receptor delta (PPARd) signaling pathway (AID 743212; calls by dose curve)
# Settings: HEK293H PPARd-UAS-bla, beta-lactamase FRET ratio, 17 h; series mostly up to 62.6 µM; activation: at the top concentration
# Procedure, shortened: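 HEK293H UAS-bla reporter cells, human PPARd system; compounds delivered in DMSO after 5 h plating, then at 37 C. Beta-lactamase FRET read, 2 h RT substrate step.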
Structure (SMILES),Potency,activation
CC(C)CC(=O)CC(C)CC(C)C (stereo unspecified),inactive,–
O=C(O)CCCCCCCCC(=O)O,inactive,–
CN(C)c1ccc(O)c2c1C[C@H]1C[C@H]3[C@H](N(C)C)C(=O)C(C(N)=O)=C(O)[C@@]3(O)C(=O)C1=C2O,–,-0.884%
NC(=S)NNC(N)=S,inactive,–
c1ccc(Oc2ccccc2)cc1,inactive,–
CCCCCCCCCCN,inactive,–
O=[N+]([O-])c1ccc2nc[nH]c2c1,inactive,–
C[Si]1(C)O[Si](C)(C)O[Si](C)(C)O[Si](C)(C)O1,–,-3.1% [at 81.1 µM]
CC(C)c1cccc(C(C)C)c1,inactive,–
O=C1c2ccccc2CCc2ccccc21,inactive,–
CC(C)=CCl,inactive,–
C=CC[N+](C)(C)CC=C,inactive,–
COc1ccc([N+](=O)[O-])cc1N,inactive,–
O=C(O)c1ccc(C(=O)O)c(C(=O)O)c1,inactive,–
NCCCCCCN,inactive,–
NCCNCCN,inactive,–
CCCCCC(=O)O,inactive,–
CC(C)(C)c1cc(Cc2cc(C(C)(C)C)c(O)c(C(C)(C)C)c2)cc(C(C)(C)C)c1O,inactive,–
COC(=O)CCCC(=O)OC,inactive,–

Structure (SMILES),Potency,activation
CN(C)c1ccc(Cc2ccc(N(C)C)cc2)cc1,inactive,–
CC(C)OP(=O)(CP(=O)(OC(C)C)OC(C)C)OC(C)C,inactive,–
COC(=O)c1cccnc1,inactive,–
CCOC(=O)n1ccn(C)c1=S,inactive,–
Cc1ccc(S(=O)(=O)N=C=O)cc1,inactive,–
CC(CCl)OP(=O)(OC(C)CCl)OC(C)CCl (stereo unspecified),inactive,–
CC(C)CCCCCCCOC(=O)CCCCC(=O)OCCCCCCCC(C)C,inactive,–
CC(=O)c1ccc(O)cc1,inactive,–
C=C(C)CNCC,inactive,–
CCCCC(C=O)CC (stereo unspecified),inactive,–
C=C(C)C(=O)OCC(C)C,inactive,–
CCNc1ccccc1,inactive,–
O=C(O)/C=C/C(=O)O,inactive,–
CC(=O)OCc1ccco1,inactive,–
O=C(O)c1cc2ccccc2cc1O,inactive,–
CCNc1cccc(C)c1,inactive,–
COc1ccc(OC)cc1,inactive,–
N#Cc1ccccc1,–,4.54%

# Test system: not listed separately
# Experiment: qHTS assay to identify small molecule antagonists of the peroxisome proliferator-activated receptor delta (PPARd) signaling pathway - cell viability counter screen (AID 743213); note: nearly all actives have a fitted effect of over 50% in size
# Settings: PPARd-bla HEK293H viability, CellTiter-Glo luminescence, 17 h; series mostly up to 62 µM; viability change, negative = cytotoxic: at the top concentration
# Procedure, shortened: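 In this counter screen, HEK293H cells carrying a UAS-beta-lactamase reporter are co-treated with test compounds and 300 nM L165041 (final) for 17 h at 37 C; cell viability is quantified by CellTiter-Glo luminescence.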
Structure (SMILES),outcome,"viability change, negative = cytotoxic"
CC(C)CC(=O)CC(C)CC(C)C (stereo unspecified),inactive,–
O=C(O)CCCCCCCCC(=O)O,inactive,–
CN(C)c1ccc(O)c2c1C[C@H]1C[C@H]3[C@H](N(C)C)C(=O)C(C(N)=O)=C(O)[C@@]3(O)C(=O)C1=C2O,–,3.21%
NC(=S)NNC(N)=S,–,5.61%
c1ccc(Oc2ccccc2)cc1,–,-2.43%
CCCCCCCCCCN,inactive,–
O=[N+]([O-])c1ccc2nc[nH]c2c1,–,3.68%
C[Si]1(C)O[Si](C)(C)O[Si](C)(C)O[Si](C)(C)O1,–,-2.24% [at 80.4 µM]
CC(C)c1cccc(C(C)C)c1,inactive,–
O=C1c2ccccc2CCc2ccccc21,inactive,–
CC(C)=CCl,inactive,–
C=CC[N+](C)(C)CC=C,inactive,–
COc1ccc([N+](=O)[O-])cc1N,inactive,–
O=C(O)c1ccc(C(=O)O)c(C(=O)O)c1,inactive,–
NCCCCCCN,inactive,–
NCCNCCN,–,6.39% [at 80.4 µM]
CCCCCC(=O)O,inactive,–
CC(C)(C)c1cc(Cc2cc(C(C)(C)C)c(O)c(C(C)(C)C)c2)cc(C(C)(C)C)c1O,inactive,–
COC(=O)CCCC(=O)OC,inactive,–

Structure (SMILES),outcome,"viability change, negative = cytotoxic"
CN(C)c1ccc(Cc2ccc(N(C)C)cc2)cc1,inactive,–
CC(C)OP(=O)(CP(=O)(OC(C)C)OC(C)C)OC(C)C,inactive,–
COC(=O)c1cccnc1,inactive,–
CCOC(=O)n1ccn(C)c1=S,inactive,–
Cc1ccc(S(=O)(=O)N=C=O)cc1,inactive,–
CC(CCl)OP(=O)(OC(C)CCl)OC(C)CCl (stereo unspecified),–,-9.12%
CC(C)CCCCCCCOC(=O)CCCCC(=O)OCCCCCCCC(C)C,–,-9.3%
CC(=O)c1ccc(O)cc1,inactive,–
C=C(C)CNCC,inactive,–
CCCCC(C=O)CC (stereo unspecified),inactive,–
C=C(C)C(=O)OCC(C)C,inactive,–
CCNc1ccccc1,inactive,–
O=C(O)/C=C/C(=O)O,inactive,–
CC(=O)OCc1ccco1,inactive,–
O=C(O)c1cc2ccccc2cc1O,inactive,–
CCNc1cccc(C)c1,inactive,–
COc1ccc(OC)cc1,inactive,–
N#Cc1ccccc1,inactive,–

# — PubChem BioAssay (Tox21)
